Data from PubChem BioAssay (NCATS).
Several values for one entry are separate records, joined by “and”; a condition that tells them apart may be missing. Identical values can stand only once. Results filed as inconclusive are left out. Activity calls are given as the source filed them. Unless noted, calls follow the shape of the dose curve; as a rule, active = well fitted curve in the direction sought with a large enough effect; inconclusive = small, poorly fitted or top-dose-only effect, or another doubt; inactive = no such curve, though single readings can be large; an effect the other way counts as inactive or inconclusive.

Experiments:
[1] = molecular target: Voltage-gated inwardly rectifying potassium channel KCNH2 (Homo sapiens) (UniProt Q12809); test: qHTS Assay for Small Molecule Inhibitors of the Human hERG Channel Activity (AID 588834);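 also: lower thallium flux fluorescence means stronger hERG block; nearly all actives have a fitted effect of over 50% in size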; also: potency is read from the fitted curve at half-maximal effect
Voltage-gated inwardly rectifying potassium channel KCNH2 (Homo sapiens), sequence (Q12809 whole entry, looked up): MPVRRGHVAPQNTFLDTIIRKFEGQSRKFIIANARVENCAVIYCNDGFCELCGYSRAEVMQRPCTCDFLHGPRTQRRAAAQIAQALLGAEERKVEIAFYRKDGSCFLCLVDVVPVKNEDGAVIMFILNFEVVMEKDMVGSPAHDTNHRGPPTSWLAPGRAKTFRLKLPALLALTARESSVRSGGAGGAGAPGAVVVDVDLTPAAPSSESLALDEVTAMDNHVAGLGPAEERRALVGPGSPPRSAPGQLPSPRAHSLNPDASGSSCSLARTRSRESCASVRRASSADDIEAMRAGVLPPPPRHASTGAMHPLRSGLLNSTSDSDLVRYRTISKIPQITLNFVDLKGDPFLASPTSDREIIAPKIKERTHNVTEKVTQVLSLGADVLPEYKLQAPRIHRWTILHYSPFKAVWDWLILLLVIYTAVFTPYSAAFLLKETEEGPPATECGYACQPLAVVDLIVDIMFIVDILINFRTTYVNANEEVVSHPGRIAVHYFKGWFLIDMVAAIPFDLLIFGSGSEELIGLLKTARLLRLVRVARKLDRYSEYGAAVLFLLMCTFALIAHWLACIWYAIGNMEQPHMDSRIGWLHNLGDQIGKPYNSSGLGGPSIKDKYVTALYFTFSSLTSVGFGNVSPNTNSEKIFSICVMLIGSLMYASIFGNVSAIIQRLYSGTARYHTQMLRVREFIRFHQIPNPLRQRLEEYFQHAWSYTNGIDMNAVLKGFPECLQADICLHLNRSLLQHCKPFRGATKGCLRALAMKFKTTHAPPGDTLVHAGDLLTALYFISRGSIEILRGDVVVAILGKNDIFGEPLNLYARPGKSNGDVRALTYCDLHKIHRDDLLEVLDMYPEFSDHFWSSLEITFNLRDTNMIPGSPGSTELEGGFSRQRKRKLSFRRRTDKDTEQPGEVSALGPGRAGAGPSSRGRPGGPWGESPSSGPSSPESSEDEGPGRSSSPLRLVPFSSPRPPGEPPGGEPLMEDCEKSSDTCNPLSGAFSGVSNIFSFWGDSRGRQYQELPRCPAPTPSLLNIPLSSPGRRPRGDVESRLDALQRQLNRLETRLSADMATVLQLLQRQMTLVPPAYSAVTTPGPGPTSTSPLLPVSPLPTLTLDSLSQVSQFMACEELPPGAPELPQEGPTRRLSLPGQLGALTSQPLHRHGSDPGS
Method in brief: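 U2OS cells BacMam-transduced with hERG, 2000 cells/well, compound ~10 min at 37 °C before stimulation buffer. FluxOR thallium flux fluorescence read kinetically on FDSS; decrease indicates block; AC50 from Hill fits.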

[2] = molecular target: Luciferin 4-monooxygenase (Photinus pyralis) (UniProt P08659); test: Biochemical firefly luciferase enzyme assay for NPC (AID 624030);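 also: purified P. pyralis luciferase at 10 nM with luciferin and ATP substrate; series mostly up to about 59 µM; nearly all actives have a fitted effect of over 70% in size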
Luciferin 4-monooxygenase (Photinus pyralis), sequence (P08659 whole entry, looked up): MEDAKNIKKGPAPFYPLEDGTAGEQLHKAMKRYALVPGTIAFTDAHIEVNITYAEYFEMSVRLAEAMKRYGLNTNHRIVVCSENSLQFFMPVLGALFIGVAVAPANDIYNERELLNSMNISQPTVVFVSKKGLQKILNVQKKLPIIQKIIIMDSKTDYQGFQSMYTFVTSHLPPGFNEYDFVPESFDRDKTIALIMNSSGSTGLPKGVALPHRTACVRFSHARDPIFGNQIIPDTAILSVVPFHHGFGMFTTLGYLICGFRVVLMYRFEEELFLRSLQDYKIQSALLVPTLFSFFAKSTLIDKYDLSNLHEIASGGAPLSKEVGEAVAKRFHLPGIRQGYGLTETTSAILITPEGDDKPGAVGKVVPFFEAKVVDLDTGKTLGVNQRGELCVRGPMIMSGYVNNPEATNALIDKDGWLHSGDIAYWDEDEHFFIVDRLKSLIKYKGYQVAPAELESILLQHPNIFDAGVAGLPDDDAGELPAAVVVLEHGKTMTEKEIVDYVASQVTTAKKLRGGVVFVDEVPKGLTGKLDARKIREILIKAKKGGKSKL
Method in brief: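 Purified P. pyralis luciferase at 10 nM in 50 mM Tris Acetate (final), luminescence read within 5 minutes of enzyme addition to compounds. Activity normalised to PTC124 versus DMSO; concentration-response curves classed by r2, magnitude and activity.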

[3] = S16 Schwann cell viability assay (CellTiter-Glo assay) (AID 624031);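 also: cellular ATP luminescence as a viability measure; series mostly up to about 58 µM; nearly all actives have a fitted effect of over 70% in size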
Method in brief: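 Luminescent ATP read-out (CellTiter-Glo) after 24 h compound exposure of native S16 rat Schwann cells at 37 °C. Signals were normalized between cell-free wells and DMSO-treated cells, set as 0% activity.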

[4] = S16 Schwann cell PMP22 intronic element firefly luciferase assay (AID 624032); also: nearly all actives have a fitted effect of over 30% in size; also: potency is read from the fitted curve at half-maximal effect
Method in brief: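 Rat S16 Schwann cells stably carrying firefly luciferase driven by a PMP22 intronic element, in 10% FBS, treated 24 h at 37 C. ONE-Glo luminescence normalized to PTC124 control and DMSO (0%); curves classed by r2, magnitude and activity.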

[5] = S16 Schwann cell PMP22 intronic element beta-lactamase assay (AID 624044; calls by dose curve; also: nearly all actives have a fitted effect of over 15% in size)
Method in brief: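 Rat S16 Schwann cells with beta-Lac driven by a PMP22 intronic element, compound-treated 24 h at 37 °C. LiveBLAzer FRET B/G read: 460 nm normalized to potassium clavulanate vs DMSO; 535 nm FRET as viability; concentration-effect curves classified.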

[6] = qHTS of Trypanosoma Brucei Inhibitors: LOPAC Validation (AID 624147)
Method in brief: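 Enzyme and substrate buffer are dispensed first and compound is pin-transferred. ADP at 130 uM final then starts the reaction, which runs 45 min at room temperature. Detection reagent is added for 10 min before luminescence is imaged.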

Measured: Potency

CCN(C(C)=O)c1cccc(-c2ccnc3c(C#N)cnn23)c1
inactive: [1] | [2] | [3] | [4]

CC[C@@H](CO)NC(=O)[C@@H]1C=C2c3cccc4[nH]cc(c34)C[C@H]2N(C)C1
inactive: [1] | [2] | [3] | [5] | [6]

CC(C)NCC(O)c1ccccc1Cl (stereo unspecified)
inactive: [1] | [2] | [3] | [4]

Cc1ccc(S(=O)(=O)N[C@@H](CCCCN)C(=O)CCl)cc1
inactive: [1] | [2] | [3] | [4] | [5] | [6]

CN1C(=S)CN=C(c2ccccc2)c2cc(Cl)ccc21
inactive: [1] | [2] | [3] | [4] | [5]

Cn1c(CCCC(=O)O)nc2cc(N(CCCl)CCCl)ccc21
inactive: [1] | [2] | [3]
active: [4] 1.02 µM

CC(C)=CC1C(C(=O)OCc2cccc(Oc3ccccc3)c2)C1(C)C (stereo unspecified)
inactive: [1] | [2] | [3] | [4] | [5]

COc1ccc(C(=O)c2c(C)n(CCN3CCOCC3)c3ccccc23)cc1
inactive: [1] | [2] | [5]

NCC(CC(=O)O)c1ccc(Cl)cc1 (stereo unspecified)
inactive: [1] | [2] | [3] | [4] | [6]

NCC1(CC(=O)O)CCCCC1
inactive: [1] | [2] | [3] | [4] | [6]

O=P1(NCCCl)OCCCN1CCCl (stereo unspecified)
inactive: [1] | [2] | [3] | [4] | [5]

Cc1ccc(-c2nc3ccc(C)cn3c2CC(=O)N(C)C)cc1
inactive: [1] | [2] | [3] | [4] | [5]

CC(C)CC(N(C)C)C1(c2ccc(Cl)cc2)CCC1 (stereo unspecified)
inactive: [1] | [2] | [3] | [4] | [5]

NN=C(N)N
inactive: [1] | [2] | [3] | [4] | [6]

c1ccc(C2CC2)c(OCC2=NCCN2)c1
inactive: [1] | [2] | [3] | [4] | [6]

C#CCOC(C(=O)OCCN(C)C)(c1ccccc1)c1ccccc1
inactive: [1] | [2] | [3] | [4] | [5]

COc1ccccc1N1CCNCC1
inactive: [1] | [2] | [3] | [4] | [5] | [6]

CC(CCc1ccccc1)NC(C)C(O)c1ccc(O)cc1 (stereo unspecified)
inactive: [2] | [3] | [6]
active: [1] 7.08 µM and 2 µM
